Hits are enriched below; roughly 3% of the tested compounds scored in any of these assays.
KDM5B inhibitor: blocks human KDM5B histone demethylase activity | Potency, µM (doses to about 57.7 µM), hits mostly inhibitors | Q9UGL1 | KDM5B demethylase, FDH-coupled NADH fluorescence (FDH is formaldehyde dehydrogenase) | 2.6% of 220,000 active; note: nearly all actives have a fitted effect of over 70% in size
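Here, H3K4me3 peptide (12.5 µM in substrate mix) is demethylated by KDM5BΔAP, 200 nM final, after 10 min compound exposure. Formaldehyde product is coupled through FDH (0.25 U/mL in mix) to NADH fluorescence; 30-min ΔRFU feeds dose-response curves.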
IP6K1 inh: blocks human inositol hexakisphosphate kinase 1. activity change, % (series mostly up to about 58 µM). Q92551. IP6K1 kinase, ADP-Glo luminescence, 2 h; stronger effect = lower value. 0.81% of 140,000 active; in the data active = activity change below about -25%
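ADP-Glo luminescence measures ADP made by human IP6K1 during a 2 h RT reaction with ATP/IP6 (mix at 1.3 mM/130 uM); top library doses 57.5 and 19.1 uM final.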
SNCA viab count: counter-screen for SNCA expression inhibitors: cell viability; HEK-293-SNCA-luc viability, GF-AFC fluorescence, 24 h; Potency, µM (top dose mostly 57.1 µM), usual class: cytotoxic; 0.12% of 150,000 active; note: nearly all actives have a fitted effect of over 30% in size
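Cytotoxicity counterscreen: after 24 h compound treatment of genome-edited SNCA-luciferase HEK-293 cells, live-cell protease substrate GF-AFC read by fluorescence after 30 min; activity scaled between DMSO (0%) and medium-only (-100%), curves Hill-fitted.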
SNCA expr inh: inhibitors of alpha-synuclein (SNCA) gene expression; Potency, µM (series often up to 57.2 µM), usual class: inhibitors; 0.17% of 140,000 active; HEK-293 SNCA-luciferase knock-in, luminescence, 24 h; note: nearly all actives have a fitted effect of over 45% in size
Of the large screens only hits and unclear results are named; the others gave an inactive call; ! = repeats disagree. Unless noted, calls come from the whole dose curve; as a rule, active = well fitted curve in the direction sought with a large enough effect; inconclusive = small, poorly fitted or top-dose-only effect, or another doubt; inactive = no such curve, though single readings can be large; an effect the other way counts as inactive or inconclusive.

COc1ccc(C(=O)N[C@@H]2CN(c3ncccn3)C[C@H]2CN(C)C)cn1	KDM5B inhibitor inconclusive
COc1cccc(C(=O)NCCNC(=O)c2ccc(-c3cccc(OC)c3)cc2)c1	none (no result: KDM5B inhibitor, SNCA viab count, SNCA expr inh)
CCCN1CCCC2(CCN(c3cc(C)c4cccc(OC)c4n3)C2)C1=O (stereo unspecified)	KDM5B inhibitor 28µM
COc1ccc(-c2nc(-c3nnn4c3COC(c3ccccc3Cl)C4)no2)cc1OC (stereo unspecified)	KDM5B inhibitor inconclusive
O=C(NCc1nnc2ccc(-c3ccccc3)nn12)c1cc(F)ccc1Cl	KDM5B inhibitor 18µM
COCc1ccc2c(c1)c(OC(C)(C)C(N)=O)nn2CCC(C)C	KDM5B inhibitor 31.6µM
CC(=O)N1CCN(C(=O)CCC2CCN(c3cc(NC4CC4)ncn3)CC2)CC1	none
Cc1ccc(Nc2ccnc(N3CCC(NC(=O)C4CC4)CC3)n2)cc1	SNCA expr inh inconclusive (no result: KDM5B inhibitor)
O=C1CN(Cc2ccc(-c3cnc4c(OCc5ccccc5)nccn34)cc2)CCN1	KDM5B inhibitor 35µM
O=C(NCCc1ccccc1)N1CCC(CCc2nc(C3CCOCC3)no2)CC1	none (no result: KDM5B inhibitor)
CN(C)C(=O)N1CCC2(CC1)CN(C(=O)c1cccc3[nH]ccc13)Cc1ccccc1O2	KDM5B inhibitor 50.1µM
O=C(NCc1cccs1)c1nc(-c2cccc(C(F)(F)F)c2)c2cnccn12	KDM5B inhibitor 15.8µM
CN(C)C[C@@H]1CN(c2ncccn2)C[C@H]1NC(=O)C1(C)CCOCC1	KDM5B inhibitor inconclusive
CN1CCCCC12Cc1ccccc1CN(C(=O)c1ccccc1)C2 (stereo unspecified)	KDM5B inhibitor 56µM
CCCc1noc(-c2cccn3c(CNC(=O)c4ccc(C)cc4C)nnc23)n1	KDM5B inhibitor inconclusive
COc1ccc(-c2ccnc3ncnn23)c(F)c1	KDM5B inhibitor 28.2µM
O=C(c1ccc(F)cc1)N1C[C@@H]2C[C@H](C1)c1ccc(NS(=O)(=O)c3cccc(F)c3)c(=O)n1C2	KDM5B inhibitor inconclusive
CCOc1ccc(NC(=O)N2CCc3nc(-c4ccccc4)[nH]c3C2)cc1	none (no result: KDM5B inhibitor)
OC1CCC(NCc2ccc(-c3cnc4c(OCc5ccccc5)nccn34)cc2)CC1 (stereo unspecified)	KDM5B inhibitor 28µM
O=C(NCCN1CCOCC1)c1ccc(-c2ccc(N3CCCCCC3)nc2)cc1	KDM5B inhibitor 28µM
CCCCOc1ccc(-c2nc(C3CC(=O)N(c4ccc(F)cc4)C3)no2)cc1 (stereo unspecified)	KDM5B inhibitor 32µM, SNCA expr inh inconclusive
Cc1cccc(-n2nc(-c3c(C)nc4scc(CC(=O)N5CCCC5)n4c3=O)cc2C)c1	KDM5B inhibitor 28.2µM
O=C1CCN(CC(O)Cc2ccccc2)c2ccccc2CN1Cc1ccccc1 (stereo unspecified)	none (no result: KDM5B inhibitor, SNCA viab count, SNCA expr inh)
Cc1c(-c2ccc(F)cc2)[nH]c2ccc(CNC(=O)CN3CCOC3=O)cc12	KDM5B inhibitor 28µM
COc1ccc(Nc2ccnc(N3CCCC(C(=O)N4CCC(c5ccccc5)CC4)C3)n2)cc1 (stereo unspecified)	SNCA viab count inconclusive, SNCA expr inh inconclusive (no result: KDM5B inhibitor)
COc1cc(NC(=O)c2cc3c(N4CCSCC4)nc(C)cn3n2)cc(OC)c1OC	KDM5B inhibitor 22µM
O=C(N[C@H](c1ccccn1)C1CC(O)C1)c1cnc2ccccn2c1=O (stereo partly specified)	KDM5B inhibitor 25.1µM
O=C1CC2(CCN(C(=O)C3CCN(C(=O)Cc4cccc(Cl)c4)CC3)CC2)Oc2ccccc2N1	none (no result: KDM5B inhibitor)
COc1ccc(CC(=O)Nc2ccc3n(c2=O)C[C@H]2C[C@@H]3CN(C(=O)Nc3ccc(OC)cc3)C2)cc1	none
CCCNc1cc(N2CCC(CCC(=O)NCC3CC3)CC2)ncn1	SNCA expr inh inconclusive
CCCN1CCCCC12Cc1ccccc1CN(C(=O)C1CCCC1)C2 (stereo unspecified)	KDM5B inhibitor 50µM
Cc1oc(-c2ccccc2Cl)nc1CS(=O)CC(=O)N1CCN(c2cccc(C(F)(F)F)c2)CC1 (stereo unspecified)	SNCA viab count inconclusive, SNCA expr inh 12.6µM
Cc1ccc(-c2noc([C@@H]3C[C@@H](O)CN3CC3CC3)n2)cc1F	none
NC(=O)C1CCCN(Cc2ccc(-c3cnc4c(OCc5ccccc5)nccn34)cc2)C1 (stereo unspecified)	KDM5B inhibitor 28µM
COc1ccc(NC(=O)c2cc3c(N4CCSCC4)nc(C)cn3n2)cc1OC	KDM5B inhibitor 28µM
Fc1ccc(CN2CCC3(CC(c4cccc(C(F)(F)F)c4)=NO3)C2)cc1 (stereo unspecified)	KDM5B inhibitor inconclusive
COC(=O)c1ccccc1NC(=O)N1CCC[C@@H](O)[C@H](NC(=O)c2ccc(OCc3ccccc3)cc2)C1	KDM5B inhibitor 25.1µM
